# According to PubChem BioAssay (EPA / NIEHS):
# Inconclusive results are not listed. Calls of active or inactive are those of the source. The calls were made as follows: active = hit-call score of the fitted dose curve at least 0.9, where 1 is the maximum; inconclusive = response in the unintended direction; inactive = score below 0.9.
# Read-out: organic anion transporter (SLCO1B1), SLCO1B1 (gene 10599)
# Test: CLD_SLCO1B1_24hr: CellzDirect (CLD) Gene Expression Assay for organic anion transporter (SLCO1B1) at 24 hours (AID 2283690)
# Method: CLD_24hr is a cell-based, multiplexed-readout assay that uses hepatocyte, a human liver primary cell, with measurements taken at 24 hours after chemical dosing in a 96-well plate.CLD_SLCO1B1_24hr is one of 16 assay component(s) measured or calculated from the CLD_24hr assay. It is designed to make measurements of mRNA induction, a form of inducible reporter, as detected with chemiluminescence signals by Quantitative Nuclease Protection Assay (qNPA) technology.Data from the assay component CLD_SLCO1B1_24hr was analyzed at the endpoint, CLD_SLCO1B1_24hr, in the positive analysis fitting direction relative to DMSO as the negative control and baseline of activity. Using a type of inducible reporter, gain-of-signal activity can be used to understand changes in the reporter gene as they relate to the gene SLCO1B1. Furthermore, this assay endpoint can be referred to as a primary readout. To generalize the intended target to other relatable targets, this assay endpoint is annotated to the transporter intended target family, where subfamily is organic anion transporter.
# Human hepatocyte cultures were treated daily for two consecutive days with fresh dosing solutions containing appropriate concentrations of the 320 ToxCast chemicals (chemical identities were blinded to CellzDirect and other ToxCast collaborators), vehicle control (0.2% DMSO), and positive control inducers as summarized in Table 1. Due to the large number of treatment groups and chemicals examined, the ToxCast chemicals were divided into two groups (spanning two independent cultures of hepatocytes from separate donor preparations (Hu778: ToxCast plates 1 and 2; Hu776: ToxCast plates 3 and 4). Each preparation of human hepatocyte cultures was treated with respective vehicle control, medium only control, set of six positive controls/reference chemicals for the five hepatic receptor pathways, and a subset of eight of the ToxCast chemicals (indoxacarb, pyrithiobac-sodium, norflurazon, cyhalofop-butyl, methomyl, thiram, acetochlor, and propiconazole). These replicate data, coupled with internal replicates designed within the blinded ToxCast chemical library, provided additional data to evaluate interindividual differences between hepatocyte preparations and their potential impact on chemical profiles.Cell morphology and integrity were evaluated using phase-contrast microscopy as an indicator of hepatocyte cell health (Tyson & Green, 1987). Cultures for each treatment group (i.e., media, vehicle [0.2% DMSO], positive control inducers [multiple concentrations], and the ToxCast chemicals [multiple concentrations]) were observed and cell morphology was assessed relative to vehicle control cultures at each harvest time point (0, 6, 24, or 48 h). […] Images were evaluated at the conclusion of the study to assess changes in cell integrity and account for the effects of chemical exposure on uncharacteristic changes in concentration-dependent gene expression profiles. The results from these determinations of apparent cytotoxicity were annotated (yes/no) alongside the corresponding qNPA data for reference.At the conclusion of each treatment period, hepatocyte cultures (96-well) were washed with 1 volume of HBSS, lysed by addition of 25 ul ArrayPlate lysis buffer (HTG, Tucson, AZ), and 70 ul/well of Denaturation Oil, denatured by incubation at 95C for 10 min, and frozen at approximately -70C until analysis by nuclease protection assay (qNPA) (Roberts et al., 2007). For qNPA analysis, cell lysates were thawed at 50C for approximately 30 min, qNPA probes were added, and samples were incubated at 95C for 10 min to begin the detection process by denaturing the target RNA, dissociating the duplexes and secondary structure hybridization. At the conclusion of the hybridization period, S1 nuclease reagent was added to each sample to digest all nonprotected nucleotides at 50C for 60-90 min. […]
row,Compound,outcome
1,CN1COCN(Cc2cnc(Cl)s2)C1=N[N+](=O)[O-],inactive
2,O=C(O)c1cc(Oc2ccc(C(F)(F)F)cc2Cl)ccc1[N+](=O)[O-],inactive
3,CCOC(=O)COc1cc(-c2nn(C)c(OC(F)F)c2Cl)c(F)cc1Cl,inactive
4,CNC(=O)ON=C(SC)C(=O)N(C)C,inactive
5,COP(=O)(OC)C(O)C(Cl)(Cl)Cl (centres undefined),inactive
6,CSC1=N[C@@](C)(c2ccccc2)C(=O)N1Nc1ccccc1,inactive
7,S=C1NCCN1,inactive
8,CCCCSP(=O)(SCCCC)SCCCC,inactive
9,COc1cc(OC)nc(Sc2cccc(Cl)c2C(=O)O)n1,inactive
10,CCc1cnc(C2=NC(C)(C(C)C)C(=O)N2)c(C(=O)O)c1 (centres undefined),inactive
11,CC(C)=CC1C(C(=O)OCN2C(=O)C3=C(CCCC3)C2=O)C1(C)C (centres undefined),inactive
12,CCc1cccc(CC)c1N(COC)C(=O)CCl,inactive
13,CCOP(=S)(OCC)SCCSCC,inactive
14,COP(=O)(NC(C)=O)SC (centres undefined),inactive
15,Nc1nc(N)nc(NC2CC2)n1,inactive
16,C=C(C)[C@H]1Cc2c(ccc3c2O[C@@H]2COc4cc(OC)c(OC)cc4[C@@H]2C3=O)O1,inactive
17,CC(C)[C@H](C(=O)O[C@H](C#N)c1cccc(Oc2ccccc2)c1)c1ccc(Cl)cc1,inactive
18,CNC(=O)Oc1cccc2c1OC(C)(C)O2,inactive
19,CC(C1CC1)C(O)(Cn1cncn1)c1ccc(Cl)cc1 (centres undefined),inactive
20,C#CCC1=C(C)C(OC(=O)C2C(C=C(C)C)C2(C)C)CC1=O (centres undefined),inactive

row,Compound,outcome
1,O=c1ccc(=O)[nH][nH]1,inactive
2,COc1cccc(C(=O)NN(C(=O)c2cc(C)cc(C)c2)C(C)(C)C)c1C,inactive
3,CCCOc1nn(C(=O)NS(=O)(=O)c2ccccc2C(=O)OC)c(=O)n1C,inactive
4,CCOP(=S)(OCC)Oc1ccc2c(C)c(Cl)c(=O)oc2c1,inactive
5,CC(COc1ccc(Oc2ccccc2)cc1)Oc1ccccn1 (centres undefined),inactive
6,COc1ccc(C(=CC(=O)N2CCOCC2)c2ccc(Cl)cc2)cc1OC,inactive
7,CCOC(=O)CC(SP(=O)(OC)OC)C(=O)OCC (centres undefined),inactive
8,CN(C)C(=O)Nc1cccc(C(F)(F)F)c1,inactive
9,CCNc1nc(Cl)nc(NC(C)(C)C#N)n1,inactive
10,CC1(C(=O)Nc2ccc(O)c(Cl)c2Cl)CCCCC1,inactive
11,CN(C)NC(=O)CCC(=O)O,inactive
12,CCOP(=O)(SC(C)CC)N1CCSC1=O (centres undefined),inactive
13,CCOP(=S)(OCC)OC(Cl)C(Cl)(Cl)Cl (centres undefined),inactive
14,CN(C)[C@@H]1C(=O)C(C(N)=O)=C(O)[C@@]2(O)C(=O)C3=C(O)c4c(O)cccc4[C@@](C)(O)[C@H]3[C@H](O)[C@@H]12,inactive
15,CNC(=O)ON=C(C)SC,inactive
16,CCCSP(=O)(OCC)Oc1ccc(Br)cc1Cl (centres undefined),inactive
17,CCOP(=O)(OCC)Oc1cc(C)nc(C(C)C)n1,inactive
18,Cc1nn(-c2cc(NS(C)(=O)=O)c(Cl)cc2Cl)c(=O)n1C(F)F,inactive
19,CC(=NC#N)N(C)Cc1ccc(Cl)nc1,inactive
